Assay results as given in ChEMBL document CHEMBL3988442, “University of Dundee, Small-Polar-MMV Screening Library” (2021).
For some of these results: Measured potencies and affinities stand elsewhere.

Tests used:
Parameters in all cases: scale not given: direction of the effect not stated beside the values
[1] = biological target: Protein translocase subunit SecA (Escherichia coli (strain K12)) (UniProt P10408); test: Assay to Identify E. coli SecA ATPase Inhibitors; type: functional; details: 30 µM
[2] = biological target: T1, Ubiquitin-activating enzyme e1, putative (Leishmania donovani (strain BPK282A1)) (UniProt E9BSI1); test: Leishmania donovani Ubiquitin Activating Enzyme (LdE1); type: functional; details: 30 µM
T1 sequence (whole entry): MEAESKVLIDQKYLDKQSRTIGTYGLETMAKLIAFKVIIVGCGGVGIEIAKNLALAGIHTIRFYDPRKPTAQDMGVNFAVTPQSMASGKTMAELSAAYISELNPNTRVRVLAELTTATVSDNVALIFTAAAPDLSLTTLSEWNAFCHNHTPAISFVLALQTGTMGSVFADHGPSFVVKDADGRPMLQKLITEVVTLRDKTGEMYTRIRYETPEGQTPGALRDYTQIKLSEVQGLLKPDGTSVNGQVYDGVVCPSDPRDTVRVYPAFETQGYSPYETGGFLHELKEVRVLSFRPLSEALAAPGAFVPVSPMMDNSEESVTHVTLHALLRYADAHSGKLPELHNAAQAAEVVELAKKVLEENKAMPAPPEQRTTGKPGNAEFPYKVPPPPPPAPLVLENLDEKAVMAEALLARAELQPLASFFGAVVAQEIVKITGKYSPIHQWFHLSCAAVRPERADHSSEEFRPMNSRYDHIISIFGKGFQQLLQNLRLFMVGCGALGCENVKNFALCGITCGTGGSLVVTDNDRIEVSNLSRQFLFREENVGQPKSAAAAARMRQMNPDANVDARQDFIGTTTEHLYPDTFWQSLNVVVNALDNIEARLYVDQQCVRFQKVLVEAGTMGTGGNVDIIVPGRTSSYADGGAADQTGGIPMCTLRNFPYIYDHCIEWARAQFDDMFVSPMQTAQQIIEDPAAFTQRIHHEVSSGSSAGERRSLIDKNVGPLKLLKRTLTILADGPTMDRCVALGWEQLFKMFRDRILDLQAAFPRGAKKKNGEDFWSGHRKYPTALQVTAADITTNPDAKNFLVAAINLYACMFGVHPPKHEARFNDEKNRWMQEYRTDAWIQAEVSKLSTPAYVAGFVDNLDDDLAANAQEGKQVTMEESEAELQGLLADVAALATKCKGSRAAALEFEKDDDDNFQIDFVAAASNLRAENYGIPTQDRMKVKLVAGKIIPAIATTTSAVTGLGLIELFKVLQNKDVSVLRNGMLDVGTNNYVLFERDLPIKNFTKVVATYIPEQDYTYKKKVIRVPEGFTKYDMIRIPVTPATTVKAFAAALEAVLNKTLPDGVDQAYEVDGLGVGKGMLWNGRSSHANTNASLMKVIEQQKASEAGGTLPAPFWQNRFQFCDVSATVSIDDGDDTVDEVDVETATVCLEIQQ

[3] = biological target: AMP-activated protein kinase, AMPK (Homo sapiens) (UniProt P54646+O43741+P54619+Q9UGJ0+Q9Y478+Q13131+Q9UGI9); test: AMP-dependent Kinase enzyme assay. An in vitro enzyme assay that detects ADP turnover that is directly proportional to AMPK activity. This uses naive AMPK that is activated during the assay with MK-8722; type: functional; details: 30 µM
[4] = biological target: Sialic acid-binding Ig-like lectin 9 (Homo sapiens) (UniProt Q9Y336); test: Hs-Siglec9 ALPHAscreen SOP 20170721; details: 10 µM
Trypanosoma cruzi = test: Trypanosoma cruzi phosphomannomutase and mannose-1-phosphate guanylyltransferase assay; type: functional; details: 10 µM
[5] = biological target: T2, Arginase-2, mitochondrial (Homo sapiens) (UniProt P78540); test: in vitro enzyme assay to detect the production of urea directly proportional to the activity of Arginase II; type: functional; details: 33.3 µM; further: in the data most compounds retested in dose-response had high values
T2 sequence (whole entry): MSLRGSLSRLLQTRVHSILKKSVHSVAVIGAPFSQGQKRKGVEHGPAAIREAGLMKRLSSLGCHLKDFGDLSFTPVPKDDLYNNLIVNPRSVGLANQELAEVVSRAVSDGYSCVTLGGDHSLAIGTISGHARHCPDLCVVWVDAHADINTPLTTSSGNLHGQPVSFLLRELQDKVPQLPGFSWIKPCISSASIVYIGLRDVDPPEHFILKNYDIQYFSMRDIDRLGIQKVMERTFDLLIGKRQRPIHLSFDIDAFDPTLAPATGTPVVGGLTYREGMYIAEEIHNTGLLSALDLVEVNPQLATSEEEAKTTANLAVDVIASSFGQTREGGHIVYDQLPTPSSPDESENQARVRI

[6] = biological target: T3, Proteasome subunit beta (Trypanosoma cruzi) (UniProt O96673); test: Trypanosoma cruzi proteasome chymotrypsin-like activity (TcProtChymo) assay.; further: in the data most compounds retested in dose-response had high values; type: functional; details: 9.37 µM
T3 sequence (whole entry): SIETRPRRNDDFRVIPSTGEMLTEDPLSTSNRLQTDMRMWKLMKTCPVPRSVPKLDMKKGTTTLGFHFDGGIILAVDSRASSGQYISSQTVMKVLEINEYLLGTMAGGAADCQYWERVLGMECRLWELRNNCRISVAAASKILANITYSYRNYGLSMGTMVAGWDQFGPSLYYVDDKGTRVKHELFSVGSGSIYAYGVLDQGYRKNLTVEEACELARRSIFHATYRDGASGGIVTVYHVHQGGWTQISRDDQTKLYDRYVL

Homo sapiens = organism: Homo sapiens; test: To identify inhibition of the IFN signalling (Jak-Stat) pathway via expression of an eGFP reporter gene under the control of an IFN-stimulated response element (ISRE) containing MxA promoter.; type: functional; details: 30 µM
[7] = biological target: T4, Tyrosyl-tRNA synthetase, putative (Trypanosoma cruzi (strain CL Brener)) (UniProt Q4DSP6); test: Trypanosoma cruzi tyrosyl tRNA synthetase (TcYRS) _High Tyrosine SOP; type: functional; details: 30 µM; further: in the data most compounds retested in dose-response had high values
T4 sequence (whole entry): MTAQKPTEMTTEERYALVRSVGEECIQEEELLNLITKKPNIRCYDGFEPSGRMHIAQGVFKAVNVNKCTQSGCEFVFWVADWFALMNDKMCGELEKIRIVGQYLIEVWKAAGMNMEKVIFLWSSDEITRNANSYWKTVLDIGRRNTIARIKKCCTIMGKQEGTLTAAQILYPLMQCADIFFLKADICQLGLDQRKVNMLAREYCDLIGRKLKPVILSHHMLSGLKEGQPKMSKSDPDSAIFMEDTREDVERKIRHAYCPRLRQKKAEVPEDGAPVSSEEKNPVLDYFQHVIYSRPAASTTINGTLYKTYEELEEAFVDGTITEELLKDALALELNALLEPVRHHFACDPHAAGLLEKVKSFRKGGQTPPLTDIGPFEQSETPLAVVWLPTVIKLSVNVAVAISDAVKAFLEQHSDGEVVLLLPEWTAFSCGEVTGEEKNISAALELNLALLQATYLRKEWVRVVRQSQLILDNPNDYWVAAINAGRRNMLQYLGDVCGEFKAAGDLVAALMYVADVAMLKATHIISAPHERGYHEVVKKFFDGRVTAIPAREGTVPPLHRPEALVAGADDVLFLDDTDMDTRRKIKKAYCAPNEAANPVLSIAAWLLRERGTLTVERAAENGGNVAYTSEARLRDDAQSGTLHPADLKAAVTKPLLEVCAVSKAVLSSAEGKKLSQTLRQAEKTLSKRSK

[8] = biological target: T4, Tyrosyl-tRNA synthetase, putative (Trypanosoma cruzi (strain CL Brener)); test: Trypanosoma cruzi tyrosyl tRNA synthetase (TcYRS) SOP; type: functional; details: 30 µM
[9] = biological target: Chromo domain-containing protein 1 (Saccharomyces cerevisiae (strain ATCC 204508 / S288c) (Baker's yeast)) (UniProt P32657); test: ScCHD-1 Enzyme Inhibition Assay; type: functional; details: 30 µM; further: in the data most compounds retested in dose-response had high values
Chain of Chromo domain-containing protein 1 (Saccharomyces cerevisiae (strain ATCC 204508 / S288c) (Baker's yeast)) (P32657 whole entry, the tested form may be a part): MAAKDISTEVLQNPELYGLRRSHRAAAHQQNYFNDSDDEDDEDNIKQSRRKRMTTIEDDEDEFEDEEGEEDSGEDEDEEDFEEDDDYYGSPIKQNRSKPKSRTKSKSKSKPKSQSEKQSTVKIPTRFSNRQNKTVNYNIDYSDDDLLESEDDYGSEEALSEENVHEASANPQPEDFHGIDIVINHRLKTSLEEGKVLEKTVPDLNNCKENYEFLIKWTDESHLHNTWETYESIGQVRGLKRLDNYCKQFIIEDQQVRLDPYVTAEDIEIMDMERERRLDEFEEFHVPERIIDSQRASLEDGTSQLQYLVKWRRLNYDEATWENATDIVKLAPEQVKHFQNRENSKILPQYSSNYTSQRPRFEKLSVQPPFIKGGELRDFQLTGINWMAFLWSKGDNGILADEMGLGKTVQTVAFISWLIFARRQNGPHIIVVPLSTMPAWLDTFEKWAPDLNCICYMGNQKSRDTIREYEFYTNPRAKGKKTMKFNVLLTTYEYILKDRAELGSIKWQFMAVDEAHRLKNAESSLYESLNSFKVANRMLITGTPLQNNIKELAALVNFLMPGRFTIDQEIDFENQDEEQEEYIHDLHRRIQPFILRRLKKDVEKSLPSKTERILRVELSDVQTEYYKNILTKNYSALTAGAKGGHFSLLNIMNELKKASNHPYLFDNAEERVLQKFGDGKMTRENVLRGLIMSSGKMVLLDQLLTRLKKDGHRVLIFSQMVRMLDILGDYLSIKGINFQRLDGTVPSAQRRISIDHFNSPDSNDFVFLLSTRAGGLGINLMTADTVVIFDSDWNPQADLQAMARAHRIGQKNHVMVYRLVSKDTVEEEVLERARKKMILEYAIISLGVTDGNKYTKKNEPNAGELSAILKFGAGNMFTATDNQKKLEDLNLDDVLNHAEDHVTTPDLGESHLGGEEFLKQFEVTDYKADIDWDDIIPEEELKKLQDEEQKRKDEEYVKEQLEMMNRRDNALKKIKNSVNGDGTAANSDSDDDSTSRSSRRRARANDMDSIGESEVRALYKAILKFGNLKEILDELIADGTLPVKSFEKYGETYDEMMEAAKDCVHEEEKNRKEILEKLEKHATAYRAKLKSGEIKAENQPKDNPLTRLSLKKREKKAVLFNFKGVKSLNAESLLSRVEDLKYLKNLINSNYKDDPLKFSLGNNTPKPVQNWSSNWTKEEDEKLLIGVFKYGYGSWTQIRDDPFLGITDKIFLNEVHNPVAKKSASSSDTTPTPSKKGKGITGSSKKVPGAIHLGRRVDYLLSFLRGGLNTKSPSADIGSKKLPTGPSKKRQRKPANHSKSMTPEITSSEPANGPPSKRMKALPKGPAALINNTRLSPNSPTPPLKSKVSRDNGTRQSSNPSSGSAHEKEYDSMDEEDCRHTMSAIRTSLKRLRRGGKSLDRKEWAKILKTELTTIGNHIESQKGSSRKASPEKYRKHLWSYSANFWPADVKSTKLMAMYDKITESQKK

Chain of Protein translocase subunit SecA (Escherichia coli (strain K12)) (P10408 whole entry): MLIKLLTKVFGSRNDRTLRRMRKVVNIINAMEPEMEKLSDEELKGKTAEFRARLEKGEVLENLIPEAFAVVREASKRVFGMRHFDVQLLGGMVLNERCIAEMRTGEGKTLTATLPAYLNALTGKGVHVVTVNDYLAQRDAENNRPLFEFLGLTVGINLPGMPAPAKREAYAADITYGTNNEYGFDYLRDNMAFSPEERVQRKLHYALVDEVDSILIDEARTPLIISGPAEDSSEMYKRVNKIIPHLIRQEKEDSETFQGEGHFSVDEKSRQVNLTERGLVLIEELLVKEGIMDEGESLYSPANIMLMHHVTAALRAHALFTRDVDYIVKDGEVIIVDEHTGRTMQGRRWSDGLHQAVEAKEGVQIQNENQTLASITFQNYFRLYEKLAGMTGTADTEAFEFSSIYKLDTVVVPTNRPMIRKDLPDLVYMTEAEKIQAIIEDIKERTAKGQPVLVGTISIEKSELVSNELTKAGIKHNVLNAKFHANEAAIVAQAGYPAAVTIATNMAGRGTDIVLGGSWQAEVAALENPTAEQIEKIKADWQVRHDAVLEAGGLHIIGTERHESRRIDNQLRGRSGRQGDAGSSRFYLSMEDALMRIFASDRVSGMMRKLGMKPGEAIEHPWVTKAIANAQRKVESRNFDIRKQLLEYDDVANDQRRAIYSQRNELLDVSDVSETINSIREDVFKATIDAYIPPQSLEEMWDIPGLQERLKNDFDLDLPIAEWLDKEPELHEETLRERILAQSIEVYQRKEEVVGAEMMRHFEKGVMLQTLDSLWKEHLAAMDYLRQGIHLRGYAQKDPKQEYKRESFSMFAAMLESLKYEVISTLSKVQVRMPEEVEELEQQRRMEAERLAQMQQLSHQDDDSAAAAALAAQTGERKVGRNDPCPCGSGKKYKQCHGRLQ
Chain of Sialic acid-binding Ig-like lectin 9 (Homo sapiens) (Q9Y336 whole entry): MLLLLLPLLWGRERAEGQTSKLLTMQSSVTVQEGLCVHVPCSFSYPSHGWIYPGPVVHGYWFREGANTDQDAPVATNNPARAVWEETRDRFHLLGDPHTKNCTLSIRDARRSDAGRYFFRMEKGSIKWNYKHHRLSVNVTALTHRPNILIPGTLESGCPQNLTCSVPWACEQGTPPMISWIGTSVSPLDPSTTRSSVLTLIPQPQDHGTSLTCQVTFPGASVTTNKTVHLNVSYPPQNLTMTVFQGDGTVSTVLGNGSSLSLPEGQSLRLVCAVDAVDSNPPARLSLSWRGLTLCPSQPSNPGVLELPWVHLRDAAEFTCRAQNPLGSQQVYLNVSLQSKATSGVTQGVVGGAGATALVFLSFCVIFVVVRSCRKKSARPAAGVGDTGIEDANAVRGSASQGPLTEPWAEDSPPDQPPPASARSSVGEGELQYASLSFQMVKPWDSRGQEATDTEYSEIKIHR

Fc1ccc(-c2nnc(CN3CCOC(Cn4cncn4)C3)o2)cc1 (stereo unspecified)
Percent Effect [1]: -6.46% | Percent Effect [2]: 0% | Percent Effect [3]: 1.39% | Percent Effect [4]: -4.51% | Percent Effect (Trypanosoma cruzi): -2.62% | Percent Effect [5]: 3.56% | Percent Effect [6]: -2.37% | Percent Effect (Homo sapiens): 19.6% | Percent Effect [7]: 0.971% | Percent Effect [8]: -14.6% | Percent Effect [9]: -2.35%

CC(=O)N(C)c1nc(CN2CCOC(Cn3cc(C)cn3)C2)cs1 (stereo unspecified)
Percent Effect [1]: -1.65% | Percent Effect [2]: 28.6% | Percent Effect [3]: -5.25% | Percent Effect [4]: -17.3% | Percent Effect (Trypanosoma cruzi): 3.82% | Percent Effect [5]: -6.95% | Percent Effect [6]: 17.4% | Percent Effect (Homo sapiens): 16.8% | Percent Effect [7]: 8.57% | Percent Effect [8]: 30.6% | Percent Effect [9]: -22.3%

CCOc1ccc(CC(=O)N2CCN(c3nccn3C)CC2)cc1
Percent Effect [1]: -0.699% | Percent Effect [2]: 13% | Percent Effect [3]: 1.57% | Percent Effect [4]: 3.44% | Percent Effect (Trypanosoma cruzi): -5.62% | Percent Effect [5]: -7.1% | Percent Effect [6]: 18.6% | Percent Effect (Homo sapiens): 9.26% | Percent Effect [7]: 4.23% | Percent Effect [8]: 14.1% | Percent Effect [9]: -6.41%

CC(C)c1nnc2n1CCN(Cc1csc(CC(=O)N(C)C)n1)C2
Percent Effect [1]: 2.63% | Percent Effect [2]: 18.4% | Percent Effect [3]: 10.8% | Percent Effect [4]: 3.17% | Percent Effect (Trypanosoma cruzi): -4.7% | Percent Effect [5]: -4.6% | Percent Effect [6]: 11.5% | Percent Effect (Homo sapiens): 34.2% | Percent Effect [7]: -0.49% | Percent Effect [8]: 7.32% | Percent Effect [9]: -15%

CCc1ccc(CNC(=O)NC(C)CN2CCOCC2)s1 (stereo unspecified)
Percent Effect [1]: -1.82% | Percent Effect [2]: 18.4% | Percent Effect [3]: -5.99% | Percent Effect [4]: -6.5% | Percent Effect (Trypanosoma cruzi): 1.46% | Percent Effect [5]: 1.18% | Percent Effect [6]: 9.49% | Percent Effect (Homo sapiens): 5.21% | Percent Effect [7]: -12.8% | Percent Effect [8]: 15.6% | Percent Effect [9]: 8.4%

Cc1cc(C)n(CC(=O)N2CCC(NS(C)(=O)=O)CC2)n1
Percent Effect [1]: -2.87% | Percent Effect [2]: 15.8% | Percent Effect [3]: 1.32% | Percent Effect [4]: 0.107% | Percent Effect (Trypanosoma cruzi): -1.69% | Percent Effect [5]: -2.3% | Percent Effect [6]: 8.69% | Percent Effect (Homo sapiens): -0.413% | Percent Effect [7]: 5.39% | Percent Effect [8]: 12.2% | Percent Effect [9]: -9.21%

Cc1cc(NC(=O)NCc2ccccn2)n(C)n1
Percent Effect [1]: -3.34% | Percent Effect [2]: -6.33% | Percent Effect [3]: 3.11% | Percent Effect [4]: 5.94% | Percent Effect (Trypanosoma cruzi): 0.103% | Percent Effect [5]: -2.37% | Percent Effect [6]: 15.6% | Percent Effect (Homo sapiens): -16.7% | Percent Effect [7]: 2.08% | Percent Effect [8]: 12.7% | Percent Effect [9]: -12.3%

CS(=O)(=O)NC[C@H]1OC[C@@H]2CCN(Cc3ccc(F)cc3)C[C@@H]21
Percent Effect [1]: 0.854% | Percent Effect [2]: 13.3% | Percent Effect [3]: 2.13% | Percent Effect [4]: -0.611% | Percent Effect (Trypanosoma cruzi): -1.74% | Percent Effect [5]: -27.8% | Percent Effect [6]: 7.35% | Percent Effect (Homo sapiens): 13.4% | Percent Effect [7]: 3.12% | Percent Effect [8]: 15% | Percent Effect [9]: -6.75%

Clc1ccccc1-c1nc(CNCCn2cccn2)cs1
Percent Effect [1]: -1.85% | Percent Effect [2]: -15.8% | Percent Effect [3]: 2.49% | Percent Effect [4]: -0.874% | Percent Effect (Trypanosoma cruzi): 9.02% | Percent Effect [5]: 0.383% | Percent Effect [6]: 10.9% | Percent Effect (Homo sapiens): 13.7% | Percent Effect [7]: 9.31% | Percent Effect [8]: 17.1% | Percent Effect [9]: 14.2%

CC(C)CCN1CCNC(=O)C1CC(=O)N1CCc2sccc2C1 (stereo unspecified)
Percent Effect [1]: -4.93% | Percent Effect [2]: 0% | Percent Effect [3]: 0.663% | Percent Effect [4]: 4.62% | Percent Effect (Trypanosoma cruzi): 3.44% | Percent Effect [5]: -15.2% | Percent Effect [6]: 1.17% | Percent Effect (Homo sapiens): -17.6% | Percent Effect [7]: 4.3% | Percent Effect [8]: 8.64% | Percent Effect [9]: 1.1%

CS(=O)(=O)NCC1CCCN(C(=O)Nc2cccnc2N2CCCC2)C1 (stereo unspecified)
Percent Effect [1]: -5.11% | Percent Effect [2]: 13.2% | Percent Effect [3]: -26.3% | Percent Effect [4]: -7.09% | Percent Effect (Trypanosoma cruzi): -6.33% | Percent Effect [5]: 2.37% | Percent Effect [6]: 16.4% | Percent Effect (Homo sapiens): -14.6% | Percent Effect [7]: 2.13% | Percent Effect [8]: 5.2% | Percent Effect [9]: -7%
